According to PubChem BioAssay (NCATS):
Results filed as inconclusive are left out. Activity calls are given as the source filed them. Unless noted, calls follow the shape of the dose curve; as a rule, active = well fitted curve in the direction sought with a large enough effect; inconclusive = small, poorly fitted or top-dose-only effect, or another doubt; inactive = no such curve, though single readings can be large; an effect the other way counts as inactive or inconclusive.

Legend:
[1] = target: Lysosomal acid glucosylceramidase (Homo sapiens) (UniProt P04062); assay: Glucocerebrosidase-p2 (AID 348; in the data active = potency below about 10 µM; also: potency is read from the fitted curve at half-maximal effect); conditions: purified GBA, blue fluorogenic substrate, 40 min
Chain of Lysosomal acid glucosylceramidase (Homo sapiens) (P04062 whole entry, looked up): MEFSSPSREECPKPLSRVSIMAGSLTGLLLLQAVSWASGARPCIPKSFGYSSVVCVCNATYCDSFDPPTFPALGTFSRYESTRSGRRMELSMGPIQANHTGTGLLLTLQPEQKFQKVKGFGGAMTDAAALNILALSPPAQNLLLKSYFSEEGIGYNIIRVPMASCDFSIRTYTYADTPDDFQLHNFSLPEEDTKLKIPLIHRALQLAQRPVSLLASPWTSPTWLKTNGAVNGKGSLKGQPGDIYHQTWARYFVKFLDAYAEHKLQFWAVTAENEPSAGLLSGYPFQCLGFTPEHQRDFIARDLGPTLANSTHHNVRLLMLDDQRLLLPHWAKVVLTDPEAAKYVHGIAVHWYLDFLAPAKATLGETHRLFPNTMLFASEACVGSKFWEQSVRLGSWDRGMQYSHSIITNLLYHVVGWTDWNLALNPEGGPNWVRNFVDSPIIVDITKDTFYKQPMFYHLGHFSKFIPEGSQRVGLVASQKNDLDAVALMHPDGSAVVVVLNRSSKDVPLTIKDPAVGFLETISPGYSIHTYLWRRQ
Summary of the method: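 Compounds titrated from 0.6 nM upwards against 0.2 nM enzyme in pH 5.9 citric acid/KH2PO4, taurocholate, tween-20; blue fluorogenic substrate 80 uM, 40 min room temperature, stopped and read Ex 365/Em 440 for AC50.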

[2] = target: Cytochrome P450 1A2 (Homo sapiens) (UniProt P05177); assay: p450-cyp1a2 (AID 410; calls by dose curve; also: potency is read from the fitted curve at half-maximal effect); conditions: recombinant CYP1A2, luciferin-ME demethylation, luminescence; series mostly up to 57 µM
Chain of Cytochrome P450 1A2 (Homo sapiens) (P05177 whole entry, looked up): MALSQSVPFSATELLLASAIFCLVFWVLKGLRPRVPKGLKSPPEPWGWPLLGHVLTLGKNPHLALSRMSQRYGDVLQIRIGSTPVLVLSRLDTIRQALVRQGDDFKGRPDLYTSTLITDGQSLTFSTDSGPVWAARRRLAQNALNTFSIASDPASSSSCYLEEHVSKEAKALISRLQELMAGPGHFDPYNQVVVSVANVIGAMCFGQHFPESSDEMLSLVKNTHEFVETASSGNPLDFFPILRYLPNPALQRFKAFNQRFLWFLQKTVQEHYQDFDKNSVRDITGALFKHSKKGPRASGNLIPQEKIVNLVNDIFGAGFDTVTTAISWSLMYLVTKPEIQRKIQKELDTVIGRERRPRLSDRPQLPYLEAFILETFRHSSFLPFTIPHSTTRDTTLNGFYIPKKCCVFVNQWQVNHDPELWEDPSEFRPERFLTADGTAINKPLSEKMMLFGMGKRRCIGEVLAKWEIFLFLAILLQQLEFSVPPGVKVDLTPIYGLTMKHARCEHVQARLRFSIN
Summary of the method: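 Inhibition was calculated relative to 57 uM furafylline (full inhibition). The reaction used human CYP1A2 at 20nM with Luciferin-ME at its Km, 100uM, driven by an NADPH-regenerating system for 60 min at room temperature.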

[3] = NFAT Signaling Pathway (AID 444; active = well fitted curve in either direction with a large enough effect, not every such curve was filed as active;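 also: carbachol stimulus at about its EC50 of 1 µM final; % is scaled to controls: 0 for no effect and ±100 for the full control effect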); conditions: Jurkat NFAT-bla M1, carbachol, beta-lactamase ratio, 5 h; at 7.69 µM (top of the series) unless noted
Summary of the method: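 Read-out: CCF4 FRET ratio (460 nm/530 nm) after 1 h RT dye loading, used for %activity and AC50 from titration series. Cells: Jurkat NFAT-β-lactamase/M1 line, treated with compound plus 1 uM carbachol for 5 h, 37 °C.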

[4] = Stat Signaling Pathway (AID 446; active = well fitted curve in either direction with a large enough effect, not every such curve was filed as active;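 also: ME-180 cervical cancer cells given 40 pM IL-6 alongside compound; SIE-controlled beta-lactamase reporter measured as 460/530 nm FRET emission ratio; % is scaled to controls: 0 for no effect and ±100 for the full control effect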); conditions: ME-180 SIE beta-lactamase reporter, IL-6 stimulated, 5 h; at 7.69 µM (top of the series) unless noted
Summary of the method: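 Reporter line: ME-180 cervical carcinoma, SIE-beta-lactamase. Treatment: compound with 40 pM IL-6, 5 hrs, 37 C, in low-serum OPTI-MEM with 10 mM HEPES pH 7.3. Detection: 460/530 nm fluorescence.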

[5] = target: Glucocorticoid receptor (Homo sapiens) (UniProt P04150); assay: GR-EFC Redistribution (AID 451; calls by dose curve; also: potency is read from the fitted curve at half-maximal effect); conditions: CHO-K1 GR-EFC translocation, beta-gal luminescence, 2 h
Chain of Glucocorticoid receptor (Homo sapiens) (P04150 whole entry, looked up, the tested form may be a part): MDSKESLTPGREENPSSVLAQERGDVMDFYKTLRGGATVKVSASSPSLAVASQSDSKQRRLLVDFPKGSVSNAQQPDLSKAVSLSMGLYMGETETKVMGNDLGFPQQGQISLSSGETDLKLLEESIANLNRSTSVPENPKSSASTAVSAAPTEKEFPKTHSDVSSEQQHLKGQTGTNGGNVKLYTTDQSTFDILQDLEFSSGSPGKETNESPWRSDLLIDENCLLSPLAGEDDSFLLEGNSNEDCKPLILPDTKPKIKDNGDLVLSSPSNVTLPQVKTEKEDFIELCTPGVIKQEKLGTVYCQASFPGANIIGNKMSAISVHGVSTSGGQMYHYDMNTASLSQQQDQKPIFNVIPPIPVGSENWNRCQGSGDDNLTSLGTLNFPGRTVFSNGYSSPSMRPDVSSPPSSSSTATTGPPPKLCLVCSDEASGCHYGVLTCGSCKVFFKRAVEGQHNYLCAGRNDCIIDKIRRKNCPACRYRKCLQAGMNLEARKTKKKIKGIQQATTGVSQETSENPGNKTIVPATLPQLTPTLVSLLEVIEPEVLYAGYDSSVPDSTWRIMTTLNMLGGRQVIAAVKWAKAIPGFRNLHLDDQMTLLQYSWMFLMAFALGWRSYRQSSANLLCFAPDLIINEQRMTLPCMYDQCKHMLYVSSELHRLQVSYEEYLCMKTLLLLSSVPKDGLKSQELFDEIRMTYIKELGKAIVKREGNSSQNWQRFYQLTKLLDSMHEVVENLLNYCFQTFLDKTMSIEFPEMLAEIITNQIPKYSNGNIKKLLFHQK
Summary of the method: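 Translocation of GR-ED fusion to nuclear EA restores b-gal, read by luminescence after 1 h room-temperature detection. Engineered CHO-K1 biosensor cells, 1,000/well, exposed 2 h at 37 C to titrations up to 46 uM final.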

[6] = target: Mitogen-activated protein kinase 10 (Mus musculus) (UniProt Q61831); assay: JNK3 AlphaScreen Assay (AID 530; active = well fitted curve in either direction with a large enough effect, not every such curve was filed as active;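 also: kinase came from lysate of stimulated human HepG2 cells; signal reports phosphorylation of biotinylated GST-cJun 1-79 at Ser73 with 10 µM ATP; % is scaled to controls: 0 for no effect and ±100 for the full control effect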); conditions: JNK3 lysate, c-Jun phosphorylation; series mostly up to 57.1 µM
Summary of the method: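 Room-temperature AlphaScreen kinase assay; pre-activated HepG2 lysate as JNK3 source, biotin-GST-cJun(1-79) substrate, 10 uM ATP, compound 15 min preincubation.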

[7] = target: 3',5'-cyclic-AMP phosphodiesterase 4B (Homo sapiens) (UniProt Q07343); assay: qHTS Assay for Inhibitors of PDE-IV (AID 607; active = well fitted activation curve with a large enough effect in the main read-out, with a control signal flat, not every such curve was filed as active; also: % of control where 0% means no effect); conditions: HEK293 ACTOne CNG channel cells, membrane potential fluorescence; series mostly up to 22.9 µM
Chain of 3',5'-cyclic-AMP phosphodiesterase 4B (Homo sapiens) (Q07343 whole entry, looked up): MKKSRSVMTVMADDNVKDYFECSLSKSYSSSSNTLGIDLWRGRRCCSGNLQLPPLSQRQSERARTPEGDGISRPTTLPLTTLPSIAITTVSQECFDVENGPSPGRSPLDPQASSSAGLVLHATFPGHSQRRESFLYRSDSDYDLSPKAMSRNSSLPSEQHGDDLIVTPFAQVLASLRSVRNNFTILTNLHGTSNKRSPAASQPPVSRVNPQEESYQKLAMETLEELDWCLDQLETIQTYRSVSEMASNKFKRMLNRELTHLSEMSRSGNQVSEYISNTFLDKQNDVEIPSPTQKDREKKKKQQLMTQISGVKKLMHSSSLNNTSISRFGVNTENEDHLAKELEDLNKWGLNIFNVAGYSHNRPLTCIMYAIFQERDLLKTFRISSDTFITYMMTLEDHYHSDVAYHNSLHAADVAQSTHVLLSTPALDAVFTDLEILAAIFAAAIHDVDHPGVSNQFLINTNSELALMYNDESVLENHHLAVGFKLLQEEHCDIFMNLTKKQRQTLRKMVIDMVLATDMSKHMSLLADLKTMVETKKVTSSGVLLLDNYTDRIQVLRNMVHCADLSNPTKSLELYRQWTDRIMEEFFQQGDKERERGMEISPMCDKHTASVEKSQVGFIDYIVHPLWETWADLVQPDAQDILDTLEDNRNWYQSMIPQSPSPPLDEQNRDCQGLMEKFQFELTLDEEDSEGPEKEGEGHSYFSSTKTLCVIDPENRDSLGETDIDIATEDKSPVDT
Summary of the method: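 Cell-based read-out of cAMP via a modified cyclic nucleotide-gated channel and membrane potential dye (535/590 nm) in HEK293 cells expressing PDE4 endogenously. Compounds tested up to 22.9 uM final; 100 uM RO 20-1724 reference.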

[8] = target: Cytochrome P450 3A4 (Homo sapiens) (UniProt P08684); assay: qHTS Assay for Inhibitors and Substrates of Cytochrome P450 3A4 (AID 884); conditions: recombinant CYP3A4, Luciferin-PPXE luminescence; series mostly up to 57.1 µM; also: nearly all actives have a fitted effect of over 50% in size; also: potency is read from the fitted curve at half-maximal effect
Chain of Cytochrome P450 3A4 (Homo sapiens) (P08684 whole entry, looked up): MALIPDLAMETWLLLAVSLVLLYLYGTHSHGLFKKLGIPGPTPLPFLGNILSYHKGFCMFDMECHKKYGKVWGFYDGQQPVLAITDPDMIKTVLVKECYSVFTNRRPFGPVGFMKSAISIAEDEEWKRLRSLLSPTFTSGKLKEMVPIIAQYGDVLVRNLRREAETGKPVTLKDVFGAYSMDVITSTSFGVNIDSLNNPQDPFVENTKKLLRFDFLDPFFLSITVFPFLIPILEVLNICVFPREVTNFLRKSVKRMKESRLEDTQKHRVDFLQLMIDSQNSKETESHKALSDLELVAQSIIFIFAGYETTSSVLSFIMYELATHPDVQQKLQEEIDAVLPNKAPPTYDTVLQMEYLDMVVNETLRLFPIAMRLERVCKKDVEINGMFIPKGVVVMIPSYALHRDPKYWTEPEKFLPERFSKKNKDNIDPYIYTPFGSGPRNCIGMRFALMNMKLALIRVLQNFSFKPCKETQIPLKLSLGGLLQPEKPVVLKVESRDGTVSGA
Summary of the method: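 20 nM human CYP3A4 with 25 uM Luciferin-PPXE (at KM) in 200 mM KPO4, preincubated 10 min with compound; NADPH regeneration started a 60 min RT reaction. Luciferin detected by luminescence, normalized to 57 uM ketoconazole as full inhibition.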

[9] = target: Cytochrome P450 3A4 (Homo sapiens) (UniProt P08684); assay: qHTS Assay for Activators of Cytochrome P450 3A4 (AID 885); conditions: recombinant CYP3A4, Luciferin-PPXE luminescence, 60 min; series mostly up to 57.1 µM; also: nearly all actives have a fitted effect of over 65% in size; also: potency is read from the fitted curve at half-maximal effect
Summary of the method: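 Signal was normalized against complete inhibition by 57 uM ketoconazole. The reaction used 20nM CYP3A4 with 25uM Luciferin-PPXE, 10-min compound preincubation and a 60-min NADPH-supported step at RT.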

[10] = qHTS Assay for Lipid Storage Modulators (AID 1519; calls by dose curve); conditions: Drosophila S3 cells, BODIPY lipid droplet/cell ratio, laser cytometry, cells loaded with oleic acid; for activity change, negative = inhibition: at 57.5 µM (top of the series)
Summary of the method: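 Cells seeded at 5,000 per well were treated with compounds over a concentration series and loaded with oleic acid (400 uM, as added). Lipid droplet fluorescence (488 nm excitation, 500-530 nm channel) was read by laser-scanning cytometry and normalized to 20 uM Triacsin C.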

[11] = Primary qHTS for small molecule stabilizers of the endoplasmic reticulum resident proteome: Secreted ER Calcium Modulated Protein (SERCaMP) assay (AID 1508630); conditions: SH-SY5Y GLuc-SERCaMP (Gaussia luciferase released on ER calcium loss) secretion, thapsigargin, luminescence; series mostly up to 38.4 µM; also: % is scaled to controls: 0 for no effect and ±100 for the full control effect
Summary of the method: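 GLuc-SERCaMP-expressing SH-SY5Y cells, pretreated 16 h with compound, are challenged with thapsigargin to empty ER calcium stores; after 4 h, coelenterazine is added directly to the medium and luminescence is imaged.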

[12] = AP1 Signaling Pathway (AID 357; active = well fitted curve in either direction with a large enough effect, not every such curve was filed as active); conditions: ME-180 (cervical carcinoma) AP-1-bla reporter, EGF-induced, beta-lactamase ratio, 5 h; at 7.69 µM (top of the series) unless noted
Summary of the method: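 Modulation of EGF-driven AP-1 transcription was assessed with a beta-lactamase reporter in ME-180 cells. Compound and EC50 EGF were co-incubated 5 hours at 37 °C before 2.5-hour CCF4 loading at room temperature and dual-emission reading.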

[13] = target: Glucocorticoid receptor (Homo sapiens) (UniProt P04150); assay: GR-GFP Redistribution (AID 450;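 active = compounds whose dose series gives a full or clear partial fitted curve of increased nuclear translocation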; also: potency is read from the fitted curve at half-maximal effect); conditions: U2OS GR-GFP nuclear translocation, laser cytometry, 2 h
[14] = Confirmation and Secondary Assay for Modulators of Hemoglobin Beta Chain Splicing at IVS2 654 locus (AID 910); conditions: HeLa EGFP-654 splicing reporter, GFP fluorescence, 48 h; series mostly up to 38.3 µM;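 also: HeLa cells stably carrying EGFP split by mutant beta-globin IVS2-654 intron; per-well total GFP intensity by laser scanning cytometry after 2-day treatment; % of control where 0% means no effect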
Summary of the method: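 Readout: per-well total peak green fluorescence (488 nm ex, 500–520 nm em) from objects 5–250 µm, reflecting correct splicing of an EGFP-654 reporter. Compounds were applied for 2 days at 37 °C to overnight-plated HeLa EGFP-654 cells; controls were DMSO and 500 nM IVS2-654 PNA.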

[15] = Confirmation and Secondary Assay for Modulators of Hemoglobin Beta Chain Splicing at IVS2 705 locus (AID 930); conditions: HeLa EGFP-705 splicing reporter, GFP fluorescence, 48 h; series mostly up to 38.3 µM;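 also: HeLa cells stably expressing the EGFP-705 splicing reporter; GFP fluorescence per well restored by corrected splicing of the IVS2-705 intron in EGFP; % of control where 0% means no effect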
Summary of the method: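 Assay measures total GFP intensity per well in HeLa EGFP-705 cells after 2 days with compound; mis-splicing normally truncates EGFP, so fluorescence indicates corrected splicing.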

[16] = target: Ubiquitin carboxyl-terminal hydrolase 1 (Homo sapiens) (UniProt O94782); assay: Inhibitors of USP1/UAF1: Pilot qHTS (AID 504865); conditions: purified USP1/UAF1, Ub-rhodamine cleavage fluorescence; series mostly up to 54.9 µM;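 also: rhodamine fluorescence freed from ubiquitin-rhodamine substrate followed over time; top concentration of the series differs between compounds; % is scaled to controls: 0 for no effect and ±100 for the full control effect; nearly all actives have a fitted effect of over 35% in size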
Chain of Ubiquitin carboxyl-terminal hydrolase 1 (Homo sapiens) (O94782 whole entry, looked up): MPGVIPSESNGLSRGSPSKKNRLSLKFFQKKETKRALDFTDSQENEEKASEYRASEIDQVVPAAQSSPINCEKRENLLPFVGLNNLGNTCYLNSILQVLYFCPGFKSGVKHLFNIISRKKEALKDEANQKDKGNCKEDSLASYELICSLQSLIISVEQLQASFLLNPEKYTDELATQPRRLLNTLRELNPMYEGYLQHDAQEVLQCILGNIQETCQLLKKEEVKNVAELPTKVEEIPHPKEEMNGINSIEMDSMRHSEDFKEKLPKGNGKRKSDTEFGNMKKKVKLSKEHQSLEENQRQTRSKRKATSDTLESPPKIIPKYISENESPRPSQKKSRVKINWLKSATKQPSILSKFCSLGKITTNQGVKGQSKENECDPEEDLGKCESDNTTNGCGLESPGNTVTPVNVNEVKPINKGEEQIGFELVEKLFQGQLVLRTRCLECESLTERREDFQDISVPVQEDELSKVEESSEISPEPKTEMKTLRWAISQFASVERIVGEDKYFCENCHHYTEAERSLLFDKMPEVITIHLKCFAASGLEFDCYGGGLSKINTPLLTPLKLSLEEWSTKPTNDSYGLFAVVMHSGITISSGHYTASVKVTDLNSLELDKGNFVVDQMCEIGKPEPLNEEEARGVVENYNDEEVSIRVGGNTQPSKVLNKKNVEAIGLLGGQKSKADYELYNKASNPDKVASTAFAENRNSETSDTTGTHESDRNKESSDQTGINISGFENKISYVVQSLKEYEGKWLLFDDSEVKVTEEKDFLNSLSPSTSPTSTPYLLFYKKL
Summary of the method: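 Deubiquitinase activity followed as kinetic rhodamine fluorescence release from 150 nM Ub-Rho. 1 nM USP1/UAF1 with compound, after 15 min room-temperature preincubation, in HEPES pH 7.8 buffer containing TCEP, EDTA, BSA and Tween-20.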

[17] = measured here: cell count channel max response
[18] = measured here: lipid channel max response

COC(=O)N1CCC2(CC1)CN(c1ccc(-c3ccccc3)cc1)C2
0.422%: max response [10, 18]
active: Potency [2] 1.26 µM | Potency [9] 3.16 µM
inactive: Potency [1] > 11.4 µM | activity change, negative = inhibition [3] 15.9% | activity, negative = inhibition [4] -8.46% | Potency [5] > 46 µM | Potency [6] | Potency [7] | Potency [8] | activity change, negative = inhibition [10] 5.19% | outcome [11]
-7.69%: max response [10, 17]

COC(=O)N1CCC2(CCCN(C(=O)Nc3cccc(C#N)c3)C2)CC1
23.7%: max response [10, 18]
16%: max response [10, 17]
inactive: Potency [1] > 11.4 µM | activity change, negative = inhibition [12] -0.449% | Potency [5] > 46 µM | Potency [6] | Potency [7] | Potency [9] | activity change, negative = inhibition [10] 4.6% | outcome [11]

Cc1cnc(CNc2ncncc2-c2ccccc2CN(C)C)cn1
active: Potency [2] 12.6 µM | Potency [8] 3.16 µM
4.47%: max response [10, 17]
inactive: Potency [1] > 11.4 µM | activity, negative = inhibition [4] 17.1% | Potency [13] > 46 µM | Potency [5] > 46 µM | Potency [6] | Potency [7] | Potency [9] | Potency [14] | outcome [15] | activity change, negative = inhibition [10] -8.48% | Potency [16] | outcome [11]
0.168%: max response [10, 18]
